Bioassay records as filed in PubChem BioAssay.
Mtb MbtI inh: MbtI salicylate synthase inhibitors, primary screen, biochemical, fluorescence intensity. P9WFX0. purified MbtI enzyme, fluorescence intensity read-out. inhibition, % (concentration not given with the values). hit rate 0.89% among 100,000. AID 493033, 2011; in the data active means inhibition mostly above about 56%, no sharp cut-off; inactive means mostly below about 77%
AID504770: growth inhibition of E. coli YBA685, primary screen, V. cholerae RctB inhibitors | hit rate 0.27% among 130,000 | E. coli YBA685 rctB-dependent plasmid, OD600 growth, 3 h; hits give low values | AID 504770, 2011 | z-score (test concentration not listed); in the data active means z-score below about -2, passing the limit was not always enough
Polio RdRp inh: poliovirus RdRp elongation inhibitors, primary screen, biochemical, fluorescence polarization, total intensity; Genome polyprotein (Poliovirus type 1 (strain Mahoney)), P03300; poliovirus polymerase elongation; hits give low values; % elongation, % (compound at 16.7 µg/mL); hit rate 0.66% among 150,000; in the data active means % elongation below about 90%
Mtb MenB inh: M. tuberculosis MenB inhibitors, primary screen, biochemical, absorbance; AID 540299, 2011; MenB enzyme assay, absorbance read-out; inhibition, % (concentration not given with the values); hit rate 0.43% among 100,000; 1,4-dihydroxy-2-naphthoyl-CoA synthase (Mycobacterium tuberculosis (strain ATCC 25618 / …; in the data active means inhibition above about 21%, passing the limit was not always enough
Target sequence (P9WNP5 whole entry, looked up): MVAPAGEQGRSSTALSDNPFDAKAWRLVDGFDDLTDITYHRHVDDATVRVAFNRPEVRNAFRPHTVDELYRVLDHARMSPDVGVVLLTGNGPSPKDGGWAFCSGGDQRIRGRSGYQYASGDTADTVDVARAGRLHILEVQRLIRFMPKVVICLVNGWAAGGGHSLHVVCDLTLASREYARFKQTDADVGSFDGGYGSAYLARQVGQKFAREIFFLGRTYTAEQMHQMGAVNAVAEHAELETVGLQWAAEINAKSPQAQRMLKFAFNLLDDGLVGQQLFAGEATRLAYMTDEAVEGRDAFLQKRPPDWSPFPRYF
Each line names hits and unclear results; the compound was inactive in the other large screens. The list is not random: actives were taken first. Their share in the collection is about 1.5%.

COc1ccccc1/C=C1/C(=O)ON=C1C	AID504770 -2.8
Cc1ccc2oc(=O)c(/C=C(\O)CC(C)C)nc2c1	Mtb MenB inh 69
CN1CCc2nc3sc(C(=O)Nc4ccccc4C(F)(F)F)c(N)c3cc2C1	Polio RdRp inh 31 (no result: Mtb MbtI inh, AID504770, Mtb MenB inh)
O=C1N=c2ccccc2=C1c1sc(=O)[nH]c1O	none
O=C(O)c1ccccc1-c1ccc(-c2cc(C(=O)O)c3cc(F)ccc3n2)o1	AID504770 -2.7
Cc1ccc(S(=O)(=O)c2[nH]c(-c3ccccc3)nc2SCCC(=O)O)cc1	none (no result: Mtb MbtI inh, AID504770, Mtb MenB inh)
O=S1(=O)CCC(NC(=S)SCCOc2ccccc2OCCO)C1 (centres undefined)	AID504770 -2.95
CC(=O)Nc1nc(-c2ccc3c(c2)OCCO3)cs1	none (no result: Mtb MbtI inh, Polio RdRp inh, Mtb MenB inh)
Cn1ccccc1=S	none
CNC(=O)c1ccccc1-c1nc(-c2ccccc2OC)no1	none
COC(=O)COc1ccc(S(=O)(=O)Nc2ccc(C(F)(F)F)cc2)cc1	none
CCOC(=O)C1=C(Cn2ccnc2)NC(=O)NC1c1ccc(OC(C)C)cc1 (centres undefined)	none
CN(C)C(=O)CSc1nc2cc(S(=O)(=O)N3CCOCC3)ccc2o1	Mtb MbtI inh 87, Polio RdRp inh 81
Cc1cc2nc(N3C(=N)SCC3=O)sc2cc1C	none
Cc1ccc(Cl)cc1N1CCN(C(=O)c2cnn(-c3ccc(Cl)cc3)c2C2CCNCC2)CC1	none (no result: Mtb MbtI inh, AID504770, Mtb MenB inh)
Cc1ccc2c(c1Br)C(=C(C#N)C#N)C(=O)N2	Polio RdRp inh 84.0
O=C(Cc1ccc2c(c1)OCCO2)NCc1ccco1	none (no result: Polio RdRp inh)
O=C1CCC/C(=N/NC(=O)c2ccc(Cn3nnc(-c4ccccc4)n3)cc2)C1	none
Cc1ccc(C(=O)C(C)OC(=O)C2=COCCO2)cc1C (centres undefined)	Polio RdRp inh 90
O=C(OCCCc1nc2ccccc2[nH]1)c1cccs1	none (no result: Polio RdRp inh, Mtb MenB inh)
CCn1c(C(=O)N2CCC(C(=O)NCCc3ccc(OC)c(OC)c3)CC2)cc2sccc21	none
C=CCn1c(=O)[nH]c2nc3cc(N=CN(C)C)ccc3nc2c1=O	Polio RdRp inh -6.0
Cc1ccc(-c2noc(CCC(=O)NCCN3CCN(c4cccc(Cl)c4)CC3)n2)cc1	none
S=c1nc(C2CC2)[nH]c2ccccc12	Mtb MbtI inh 92
CN(C)[C@@H]1C(=O)C(C(N)=O)=C(O)[C@@]2(O)C(=O)C3=C(O)c4c(O)ccc(Cl)c4[C@@](C)(O)[C@H]3C[C@@H]12	AID504770 -3.6
CC1Cc2scc[n+]2-c2ccccc2N1C=O (centres undefined)	Mtb MenB inh 100 (no result: Mtb MbtI inh)
CC(C)Nc1nc(NC(C)C)nc(C(N)=O)n1	Mtb MenB inh 35
O=C1c2ccccc2C(=O)c2c1oc1c3c(ccc21)OCN(CCCN1CCOCC1)C3	Polio RdRp inh 86
O=C(OCc1cn2cc(Cl)ccc2n1)C1COc2ccccc2O1 (centres undefined)	none
CCCn1c(=O)n(CCC)c2c(C)cc(C)cc21	none (no result: Mtb MbtI inh)
N#CC(C#N)=C(C#N)c1ccc(N(c2ccccc2)c2ccccc2)cc1	none (no result: Mtb MenB inh)
COc1ccc2c(c1)nc(SCC(C)O)n2C (centres undefined)	none (no result: Mtb MenB inh)
O=C1c2ccccc2C(=O)c2c1ccc(O)c2O	none
Cc1ccc(C(=O)OCCOc2ccc(Br)cc2)cc1	none (no result: Mtb MenB inh)
COc1cc(C(=O)Nc2c3c(nn2-c2ccc(F)cc2)CS(=O)(=O)C3)cc(OC)c1OC	AID504770 -3.1
COc1cc(/C=C2/SC(=S)N(NC(C)=O)C2=O)ccc1O	none (no result: Mtb MbtI inh)
O=C1C=CC(=O)C(C2=C3C(=O)N(Cc4ccccc4)CC(=O)N3CCC2)=C1	Mtb MbtI inh 100
Cc1oc2c(c1C(=O)O)C(=O)c1ccccc1C2=O	Polio RdRp inh 66
COC(=O)CN1C(=O)Cc2ccccc2C1=O	none (no result: Mtb MbtI inh, Polio RdRp inh, Mtb MenB inh)
COc1cc2cc3c4cc(OC)c(OC)cc4cc[n+]3c(C)c2cc1OC	Polio RdRp inh 88
CCN1C(=O)/C(=C\c2ccc(-c3ccc(Cl)c(C(=O)O)c3)o2)SC1=S	Mtb MbtI inh 67
Clc1ccc(C2=NNC(=NCc3ccc4c(c3)OCO4)SC2)cc1	Polio RdRp inh 85
COc1ccc(-c2csc(-n3[nH]c(C)c(C(c4ccc(Cl)cc4)C(C#N)C(N)=O)c3=O)n2)cc1 (centres undefined)	none
COc1cccc(OCC2COS(=O)O2)c1 (centres undefined)	Polio RdRp inh 85
CCS(=O)(=O)c1ccc2oc(=O)c(/C=C(\O)c3oc(C)nc3C)nc2c1	none
COc1cccc(CNC(=O)Nc2cn(CC(C)C)c(=O)c3ccccc23)c1	Polio RdRp inh 31 (no result: Mtb MbtI inh, AID504770, Mtb MenB inh)
O=C(O)CCC(=O)Nc1cccc2ccccc12	none (no result: Mtb MbtI inh, Polio RdRp inh, Mtb MenB inh)
O=C1N=c2ccccc2=C1c1sc(=S)[nH]c1O	Mtb MbtI inh 84
O=C(CN(Cc1ccccc1)C(=O)Cn1nnc(-c2ccc(F)cc2)n1)NC1CCCC1	none
c1ccc(CN2CCN(Cc3cnc(-c4ccccc4)[nH]3)CC2)cc1	none (no result: Mtb MbtI inh, Polio RdRp inh, Mtb MenB inh)
O=c1[nH]cnc2c1sc1nc(N3CCCCC3)c3c(c12)CCCC3	none (no result: Mtb MbtI inh, Polio RdRp inh, Mtb MenB inh)
O=S(=O)(c1ccccc1C(F)(F)F)N1CCNCC1	none
c1ccc2[nH]c(SN3CCCCC3)nc2c1	Mtb MbtI inh 97
Oc1ccc(O)cc1	Mtb MbtI inh 97
O=C(Cc1nc2ccccc2s1)c1ccccc1	Polio RdRp inh 72 (no result: Mtb MenB inh)
O=C(O)Cc1coc(-c2ccccc2)n1	none
C=CCn1c(NCc2ccccc2)nc2ccccc21	none (no result: Mtb MbtI inh)
CC(C)(/C=N/N(Cc1ccccc1)c1ccccc1)CO	none
CNC(=O)CSc1nnc(-c2ccco2)n1CC1CCCO1 (centres undefined)	Mtb MenB inh 43
COc1ccc(-c2sccc2C(C)C(=O)O)cc1 (centres undefined)	Mtb MenB inh 27
CCN1C(=O)CC(OC(C)=O)C1=O (centres undefined)	Mtb MbtI inh 66
c1ccc2nc(Sc3ncn[nH]3)c(Sc3ncn[nH]3)nc2c1	Polio RdRp inh 85 (no result: Mtb MbtI inh)
CC1CCCN(C(=O)COC(=O)c2ccc(Cl)nc2)C1 (centres undefined)	none (no result: Mtb MenB inh)
CN1CCC(N(Cc2ccc3c(c2)OCO3)C(=O)c2cn(Cc3ccccc3)c3ccsc23)CC1	Mtb MenB inh 24
CN(C)S(=O)(=O)c1cccc(-c2nnc3n2N=C(c2ccccc2)C(CC(=O)O)S3)c1 (centres undefined)	Mtb MbtI inh 99.2, Polio RdRp inh 75.0
Cc1n[nH]c(C)c1SCC(=O)O	none
Fc1ccccc1-c1nnc2ccc(C(F)(F)F)cn12	Polio RdRp inh 16 (no result: Mtb MbtI inh)
CC1CCN(c2ccc(C(N)=O)cc2NC(=O)c2ncoc2-c2ccc3ccccc3c2)CC1	none
O=S1(=O)c2cccc3cccc(c23)N1Cc1cccc(C(F)(F)F)c1	none
CN=C1SC(CC(=O)Nc2ccccc2)C(=O)N1C (centres undefined)	none (no result: Polio RdRp inh)
CCOC(=O)C1CCN(C(=O)CCCn2nc(-c3ccccc3)c3ccccc32)CC1	none
